The list is not random: actives were taken first. Their share in the collection is about 1.8%.
MEP2 TOR yeast – yeast TOR pathway MEP2-GFP modulation | actives 0.51% (n = 330,000) | S. cerevisiae MEP2-GFP strain, flow cytometry GFP, 3 h; 100% = DMSO control level | AID 2016 | GFP response vs DMSO, % at 10 µM;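 active = GFP response versus DMSO above a set limit, roughly screen mean plus 3 SD, cut at about 180% in these data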;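 also: median GFP fluorescence of the barcode-gated MEP2-GFP cells per well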
CIT2-GFP yeast – yeast TOR pathway CIT2-GFP modulation | S. cerevisiae CIT2-GFP strain, flow cytometry, 3 h; 100 means same as DMSO wells | GFP response vs DMSO, % at 10 µM | actives 0.065% (n = 320,000) | AID 2029;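 active = GFP response relative to DMSO above a set limit, near the screen mean plus 3 SD, cut at about 150% in these data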;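 also: ratio of well median GFP fluorescence to mean of DMSO wells on the plate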
LAP4-GFP MLPCN – alters LAP4-GFP fluorescence in TOR pathway yeast screen; S. cerevisiae LAP4-GFP multiplex, flow cytometry GFP, 3 h; median GFP as percent of DMSO wells; actives 0.34% (n = 320,000); GFP response vs DMSO, % at 10 µM;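 active = GFP response vs DMSO above a set limit, about the screen mean plus 3 SD, cut at about 150% in these data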
RPL19A TOR yeast – alters RPL19A-GFP fluorescence in TOR pathway yeast screen. S. cerevisiae RPL19A-GFP strain, flow cytometry, 3 h; stronger effect = lower value. percent response vs DMSO, % at 10 µM. actives 0.3% (n = 330,000). AID 2025;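 active = percent response vs DMSO below 50%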;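 also: median channel GFP fluorescence of the barcoded RPL19A-GFP strain; ratio of sample median GFP to plate DMSO average so 100% = DMSO; lower means less RPL19A-GFP as with rapamycin TOR inhibition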
Myeloid diff MLP – compounds promoting myeloid differentiation. actives 1% (n = 360,000). calls only at 10 µM. ER-HoxA9 myeloid progenitors, lysozyme-GFP differentiation, flow cytometry;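 active = normalized GFP-positive differentiation at or above the plate's own cutoff, the solvent-only control mean plus 3 SD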;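 also: cells exposed to compound for four days before flow analysis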
AGP1 TOR yeast – modulators of TOR pathway AGP1-GFP in S. cerevisiae. AID 2066. S. cerevisiae AGP1-GFP multiplex flow cytometry, 3 h; GFP as percent of DMSO wells. GFP response vs DMSO, % at 10 µM. actives 0.02% (n = 320,000);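 active = GFP response relative to DMSO above a set limit, near screen average plus 3 SD, cut at about 150% in these data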;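 also: median GFP channel fluorescence of the gated AGP1 strain per well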
Myeloid diff – promotes myeloid progenitor differentiation; ER-HoxA9 myeloid progenitors, GFP/Mac1 double-positive flow; calls only; shares compounds with Myeloid diff MLP; actives 2% (n = 2,300);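 active = share of green or green-and-red cells above 9 and 9% in run 1 or 4 and 3% in run 2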
GFP autofluor – counter-screen for myeloid differentiation promoters: compound fluorescence; shares compounds with Myeloid diff MLP; ER-HoxA9 myeloid progenitors, no estrogen, GFP autofluorescence flow cytometry; vehicle wells 0%, positive control 100%; fluorescence response, % (test concentration not listed); actives 7.4% (n = 2,300);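 active = over 5% cells positive for green fluorescent reporter, or over 2% positive for both it and APC stain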;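 also: range taken on the double positive population between DMSO and positive control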
* marks the source's active call; other numbers are inactive results; i = inactive; nt = no result shown; + = active, no number.

SMILES	MEP2 TOR yeast	CIT2-GFP yeast	LAP4-GFP MLPCN	RPL19A TOR yeast	Myeloid diff MLP	AGP1 TOR yeast	Myeloid diff	GFP autofluor
CC[C@@]1(C(=O)OC)N[C@H](CN(C)C(=O)COC)[C@@H]2C(=O)N(Cc3ccccc3)C(=O)[C@@H]21	100.9	96.6	108.7	107.4	+	103.7	i	7.3*
COc1cc(/C=N/NC(=O)c2ccc(N(C)S(=O)(=O)c3ccccc3)cc2)cc(OC)c1OC	109.1	98.4	113.0	109.0	i	105.6	nt	nt
CCC(=O)Nc1cccc(C(=O)/C=C/c2ccccc2)c1	108.0	82.7	100.8	76.2	i	nt	i	2.7
CC(=O)Nc1cc(-c2cccc(C(=O)NCCN(C)C)c2)cn2c(-c3ccc(S(C)(=O)=O)cc3)cnc12	nt	nt	nt	nt	+	nt	i	5.3*
COC(=O)Cc1ccc(NC(=O)c2ccc3c(c2)C(=O)N(Cc2cccnc2)C3=O)cc1	91.9	nt	96.0	103.9	i	104.5	nt	nt
O=[N+]([O-])c1ccc(Sc2nnnn2-c2ccccc2)c(Cl)c1	103.2	91.2	117.6	100.8	+	98.0	i	0.0
Cc1cccc2c(N)c3c(nc12)CCCC3 (tested in a mixture with another compound)	nt	nt	nt	nt	i	nt	nt	nt
Cc1ccc(CSCC(=O)NCCc2ccccc2)cc1	106.8	97.9	96.9	101.5	i	101.5	nt	nt
Cc1c(F)cccc1NS(=O)(=O)c1ccccc1C#N	105.0	100.5	96.6	96.5	i	106.0	nt	nt
CCOc1ccccc1/C=C(\C#N)C(=O)NC1CC1	88.7	86.7	95.7	92.0	i	95.0	nt	nt
CC[N+]1(CC)CC2=Cc3c(ccc4ccccc34)CC2C1 (stereo unspecified)	104.9	102.7	99.3	106.5	+	113.9	i	0.3
CCc1nn(CC(=O)NCCCN(Cc2ccccc2)C(C)C)c(=O)c2cc3sccc3n12	98.9	99.0	98.9	101.0	+	96.7	i	0.5
O=C1C=C(Nc2ccccc2O)c2ccccc2C1=O	106.7	94.8	104.1	96.6	i	103.4	nt	nt
CC(=O)c1ccc(-c2cnc3c(NC=O)cc(-c4ccccc4Oc4ccccc4)cn23)cc1	nt	nt	nt	nt	i	nt	i	0.0
CN(C)c1ccc(/C=N/N=C2/NC(=O)/C(=C/c3ccc([N+](=O)[O-])cc3)S2)cc1	100.1	106.1	100.5	101.3	+	97.0	i	95.1*
Cn1c(C(=O)NCCN2CCc3ccccc3C2)cc2c(=O)n(C)c3ccccc3c21	94.2	115.3	96.5	100.3	i	98.0	nt	nt

Compound activity as filed in PubChem BioAssay.
